From paper PMC7862700, “An all-to-all approach to the identification of sequence-specific readers for epigenetic DNA modifications on cytosine” come the findings set out here.

Holding throughout (assay): DAPPL (digital affinity profiling via proximity ligation, sequencing); 10 mM Tris-HCl pH 7.5, 50 mM NaCl, 1 mM DTT, 4% glycerol, room temperature, 30 min; GST-TFs on glutathione beads, 16-mer random dsDNA library, 0.1% formaldehyde crosslink after washing; high values mean tight binding
One test has as its target T1, FLI1 (Homo sapiens, UniProt Q01543 1-452).
T1 sequence: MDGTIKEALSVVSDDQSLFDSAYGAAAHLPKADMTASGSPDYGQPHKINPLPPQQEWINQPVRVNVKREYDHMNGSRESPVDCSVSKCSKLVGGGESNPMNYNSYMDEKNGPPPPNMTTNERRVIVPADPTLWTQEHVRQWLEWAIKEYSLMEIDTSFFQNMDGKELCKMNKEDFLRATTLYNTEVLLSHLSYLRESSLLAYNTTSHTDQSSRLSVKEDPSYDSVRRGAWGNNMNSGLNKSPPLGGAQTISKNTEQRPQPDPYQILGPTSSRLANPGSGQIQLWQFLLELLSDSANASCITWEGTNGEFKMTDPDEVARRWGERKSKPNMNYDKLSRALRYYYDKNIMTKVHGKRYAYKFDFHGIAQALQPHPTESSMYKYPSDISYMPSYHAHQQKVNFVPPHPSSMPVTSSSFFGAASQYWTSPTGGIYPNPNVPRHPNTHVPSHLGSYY
Particulars: protein: recombinant; tags: N-terminal GST; dsDNA, one strand shown. A digest of the protocol: (§1)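 After expression in yeast as GST fusions, human transcription factors were bound to glutathione beads, DNA-barcoded and mixed with a tag-only sample. The pools were incubated with 200 nmole of a 16-mer random double-stranded DNA library in Tris/NaCl/DTT/glycerol buffer (30 min, room temperature), washed and crosslinked with 0.1% formaldehyde. Proximity ligation with BsaI/T4 ligase ran for 1 h at 37 °C, before PCR amplification and sequencing on an Illumina NextSeq500. Binding signal is a hexamer's read frequency for a factor divided by its frequency for the tag-only sample.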

The next test has as its target T2, ELK1 (Homo sapiens, UniProt P19419 1-428).
T2 sequence: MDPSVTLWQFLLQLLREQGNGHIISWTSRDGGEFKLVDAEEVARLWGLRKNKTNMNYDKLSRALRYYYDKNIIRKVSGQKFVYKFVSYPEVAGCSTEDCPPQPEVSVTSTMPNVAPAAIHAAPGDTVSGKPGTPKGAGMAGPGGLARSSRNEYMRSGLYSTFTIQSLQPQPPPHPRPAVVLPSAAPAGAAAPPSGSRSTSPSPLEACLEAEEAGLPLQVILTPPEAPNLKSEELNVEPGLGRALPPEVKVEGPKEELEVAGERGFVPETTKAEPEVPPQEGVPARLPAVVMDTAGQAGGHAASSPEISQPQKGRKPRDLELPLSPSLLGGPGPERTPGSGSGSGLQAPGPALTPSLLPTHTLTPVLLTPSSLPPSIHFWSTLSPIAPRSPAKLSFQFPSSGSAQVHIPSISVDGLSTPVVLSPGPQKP
To be noted: protein: recombinant; tags: N-terminal GST; dsDNA, one strand shown. A digest of the protocol:
as §1

For another test, the target named is T3, GABPA (Homo sapiens, UniProt Q06546 1-454).
T3 sequence: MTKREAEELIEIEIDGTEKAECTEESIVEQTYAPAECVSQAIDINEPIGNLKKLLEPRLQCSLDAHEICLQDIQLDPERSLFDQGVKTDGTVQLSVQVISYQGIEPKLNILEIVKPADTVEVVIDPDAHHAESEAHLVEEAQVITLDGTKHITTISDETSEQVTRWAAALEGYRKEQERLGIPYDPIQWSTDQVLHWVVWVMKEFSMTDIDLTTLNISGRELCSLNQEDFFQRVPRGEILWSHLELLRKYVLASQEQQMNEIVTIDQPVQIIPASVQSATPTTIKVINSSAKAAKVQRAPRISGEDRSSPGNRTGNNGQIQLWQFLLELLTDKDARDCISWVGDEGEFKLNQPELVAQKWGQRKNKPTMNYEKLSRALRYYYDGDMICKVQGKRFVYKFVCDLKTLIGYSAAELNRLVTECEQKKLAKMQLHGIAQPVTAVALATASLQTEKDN
To be noted: protein: recombinant; tags: N-terminal GST; dsDNA, one strand shown. A digest of the protocol: as §1

The target of a further test is T4, ERG (Homo sapiens, UniProt P11308 1-479).
T4 sequence: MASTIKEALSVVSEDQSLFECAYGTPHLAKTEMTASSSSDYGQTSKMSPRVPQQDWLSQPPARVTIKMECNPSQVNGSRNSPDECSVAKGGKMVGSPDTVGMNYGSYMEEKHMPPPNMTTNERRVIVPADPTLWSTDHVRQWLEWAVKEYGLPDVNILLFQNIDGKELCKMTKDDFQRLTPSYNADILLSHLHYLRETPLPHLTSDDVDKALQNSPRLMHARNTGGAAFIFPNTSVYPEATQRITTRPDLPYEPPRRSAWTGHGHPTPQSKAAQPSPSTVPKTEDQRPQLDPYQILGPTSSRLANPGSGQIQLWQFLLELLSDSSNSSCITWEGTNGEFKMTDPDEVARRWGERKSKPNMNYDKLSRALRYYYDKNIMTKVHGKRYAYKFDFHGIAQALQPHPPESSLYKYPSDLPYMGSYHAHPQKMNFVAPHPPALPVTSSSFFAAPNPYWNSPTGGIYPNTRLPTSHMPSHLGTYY
Particulars: protein: recombinant; tags: N-terminal GST; dsDNA, one strand shown. The essentials:
as §1

The target in the next test is ELF1 (Homo sapiens, UniProt P32519 1-619). To be noted: protein: recombinant; tags: N-terminal GST; dsDNA, one strand shown. A digest of the protocol: as §1
A further test concerns the target T5, EHF (Homo sapiens, UniProt Q9NZC4 1-300).
T5 sequence: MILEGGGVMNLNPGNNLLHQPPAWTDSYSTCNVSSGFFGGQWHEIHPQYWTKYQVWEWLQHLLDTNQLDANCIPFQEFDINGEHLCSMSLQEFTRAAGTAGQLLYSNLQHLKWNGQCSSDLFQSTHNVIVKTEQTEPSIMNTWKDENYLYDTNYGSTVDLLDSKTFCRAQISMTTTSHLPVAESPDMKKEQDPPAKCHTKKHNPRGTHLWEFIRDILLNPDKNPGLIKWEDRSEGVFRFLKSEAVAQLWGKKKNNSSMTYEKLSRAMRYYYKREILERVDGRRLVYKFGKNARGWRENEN
Particulars: protein: recombinant; tags: N-terminal GST; dsDNA, one strand shown. The essentials:
as §1

For the next test, the target named is SPI1 (Homo sapiens, UniProt P17947 1-270). Particulars: protein: recombinant; tags: N-terminal GST; dsDNA, one strand shown. The essentials: as §1
Another test concerns the target SPIB (Homo sapiens, UniProt Q01892 1-262). To be noted: protein: recombinant; tags: N-terminal GST; dsDNA, one strand shown. The essentials: as §1
For a further test, the target named is T6, ELK3 (Homo sapiens, UniProt P41970 1-407).
T6 sequence: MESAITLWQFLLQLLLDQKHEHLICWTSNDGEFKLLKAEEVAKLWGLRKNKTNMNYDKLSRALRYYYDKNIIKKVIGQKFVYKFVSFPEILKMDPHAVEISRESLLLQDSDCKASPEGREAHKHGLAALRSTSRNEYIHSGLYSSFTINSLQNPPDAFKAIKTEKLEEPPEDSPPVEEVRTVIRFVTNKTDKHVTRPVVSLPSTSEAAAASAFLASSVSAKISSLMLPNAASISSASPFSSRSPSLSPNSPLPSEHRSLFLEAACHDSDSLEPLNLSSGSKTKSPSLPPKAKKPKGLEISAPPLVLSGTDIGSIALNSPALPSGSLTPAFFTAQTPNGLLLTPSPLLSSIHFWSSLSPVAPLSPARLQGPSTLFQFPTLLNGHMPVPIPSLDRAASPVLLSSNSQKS
Particulars: protein: recombinant; tags: N-terminal GST; dsDNA, one strand shown. A digest of the protocol: as §1

A further test concerns the target T7, FEV (Homo sapiens, UniProt Q99581 1-238).
T7 sequence: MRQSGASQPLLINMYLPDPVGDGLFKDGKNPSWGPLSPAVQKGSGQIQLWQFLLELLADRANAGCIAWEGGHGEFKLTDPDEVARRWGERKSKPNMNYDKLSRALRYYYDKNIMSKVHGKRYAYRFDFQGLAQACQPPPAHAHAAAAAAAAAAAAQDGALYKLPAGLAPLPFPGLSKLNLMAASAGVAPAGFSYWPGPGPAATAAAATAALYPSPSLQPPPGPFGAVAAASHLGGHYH
To be noted: protein: recombinant; tags: N-terminal GST; dsDNA, one strand shown. The essentials:
as §1

For a further test, the target named is ETV5 (Homo sapiens, UniProt P41161 1-510). To be noted: protein: recombinant; tags: N-terminal GST; dsDNA, one strand shown. A digest of the protocol:
as §1

The target of a further test is HSF1 (Homo sapiens, UniProt Q00613 1-529). Particulars: protein: recombinant; tags: N-terminal GST; chain copies: 3; dsDNA, one strand shown. A digest of the protocol: as §1
A further test concerns the target T8, SPIC (Homo sapiens, UniProt Q8N5J4 1-248).
T8 sequence: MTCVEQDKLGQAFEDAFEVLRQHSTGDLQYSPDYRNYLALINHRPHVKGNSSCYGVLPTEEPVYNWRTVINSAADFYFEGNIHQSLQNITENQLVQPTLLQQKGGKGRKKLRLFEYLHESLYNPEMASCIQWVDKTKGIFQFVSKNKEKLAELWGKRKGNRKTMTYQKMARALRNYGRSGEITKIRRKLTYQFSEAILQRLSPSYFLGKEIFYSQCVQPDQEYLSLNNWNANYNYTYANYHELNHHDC
To be noted: protein: recombinant; tags: N-terminal GST; dsDNA, one strand shown. The essentials:
as §1

The target in another test is ELF4 (Homo sapiens, UniProt Q99607 1-663). Particulars: protein: recombinant; tags: N-terminal GST; dsDNA, one strand shown. A digest of the protocol: as §1
The target of a further test is T9, ELK4 (Homo sapiens, UniProt P28324-2 1-405).
T9 sequence: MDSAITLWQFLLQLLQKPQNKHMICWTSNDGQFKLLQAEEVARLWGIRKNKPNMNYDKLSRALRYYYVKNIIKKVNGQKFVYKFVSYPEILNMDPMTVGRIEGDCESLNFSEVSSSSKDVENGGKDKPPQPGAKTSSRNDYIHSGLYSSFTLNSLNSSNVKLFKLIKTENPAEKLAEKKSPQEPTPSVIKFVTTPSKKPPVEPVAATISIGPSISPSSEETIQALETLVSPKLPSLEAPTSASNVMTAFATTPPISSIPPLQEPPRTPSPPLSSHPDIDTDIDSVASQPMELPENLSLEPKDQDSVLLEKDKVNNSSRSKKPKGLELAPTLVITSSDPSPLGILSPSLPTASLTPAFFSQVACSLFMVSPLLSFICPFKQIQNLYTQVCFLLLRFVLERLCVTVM
Particulars: protein: recombinant; tags: N-terminal GST; dsDNA, one strand shown. A digest of the protocol: as §1

The target in another test is T10, ETV2 (Homo sapiens, UniProt O00321 1-342).
T10 sequence: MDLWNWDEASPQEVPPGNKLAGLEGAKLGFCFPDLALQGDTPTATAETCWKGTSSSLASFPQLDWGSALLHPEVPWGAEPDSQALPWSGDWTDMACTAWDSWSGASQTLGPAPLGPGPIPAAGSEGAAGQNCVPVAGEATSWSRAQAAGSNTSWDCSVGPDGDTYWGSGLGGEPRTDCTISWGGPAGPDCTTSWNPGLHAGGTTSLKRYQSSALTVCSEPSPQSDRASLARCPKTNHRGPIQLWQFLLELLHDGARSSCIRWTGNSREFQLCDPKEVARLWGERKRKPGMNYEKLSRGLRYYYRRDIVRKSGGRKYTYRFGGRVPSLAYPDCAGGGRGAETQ
To be noted: protein: recombinant; tags: N-terminal GST; dsDNA, one strand shown. The essentials:
as §1

A further test has as its target T11, ELF3 (Homo sapiens, UniProt P78545 1-371).
T11 sequence: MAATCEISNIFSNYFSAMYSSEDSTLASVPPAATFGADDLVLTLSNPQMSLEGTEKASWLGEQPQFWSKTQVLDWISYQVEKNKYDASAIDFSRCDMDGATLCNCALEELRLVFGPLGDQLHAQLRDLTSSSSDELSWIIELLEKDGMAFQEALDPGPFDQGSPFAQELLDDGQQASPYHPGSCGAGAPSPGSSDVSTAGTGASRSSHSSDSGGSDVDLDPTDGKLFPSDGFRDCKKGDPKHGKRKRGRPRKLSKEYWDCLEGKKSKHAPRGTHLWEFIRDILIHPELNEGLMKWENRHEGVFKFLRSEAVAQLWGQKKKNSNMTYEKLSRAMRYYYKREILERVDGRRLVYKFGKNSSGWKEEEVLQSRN
To be noted: protein: recombinant; tags: N-terminal GST; dsDNA, one strand shown. The essentials:
as §1

Another test concerns the target CRX (Homo sapiens, UniProt O43186 1-299). Particulars: protein: recombinant; tags: N-terminal GST; dsDNA, one strand shown. The essentials: as §1
The next test addresses ETV1 (Homo sapiens, UniProt P50549 1-477). To be noted: protein: recombinant; tags: N-terminal GST; dsDNA, one strand shown. A digest of the protocol:
as §1

Sequence of ELF1 (P32519 whole entry): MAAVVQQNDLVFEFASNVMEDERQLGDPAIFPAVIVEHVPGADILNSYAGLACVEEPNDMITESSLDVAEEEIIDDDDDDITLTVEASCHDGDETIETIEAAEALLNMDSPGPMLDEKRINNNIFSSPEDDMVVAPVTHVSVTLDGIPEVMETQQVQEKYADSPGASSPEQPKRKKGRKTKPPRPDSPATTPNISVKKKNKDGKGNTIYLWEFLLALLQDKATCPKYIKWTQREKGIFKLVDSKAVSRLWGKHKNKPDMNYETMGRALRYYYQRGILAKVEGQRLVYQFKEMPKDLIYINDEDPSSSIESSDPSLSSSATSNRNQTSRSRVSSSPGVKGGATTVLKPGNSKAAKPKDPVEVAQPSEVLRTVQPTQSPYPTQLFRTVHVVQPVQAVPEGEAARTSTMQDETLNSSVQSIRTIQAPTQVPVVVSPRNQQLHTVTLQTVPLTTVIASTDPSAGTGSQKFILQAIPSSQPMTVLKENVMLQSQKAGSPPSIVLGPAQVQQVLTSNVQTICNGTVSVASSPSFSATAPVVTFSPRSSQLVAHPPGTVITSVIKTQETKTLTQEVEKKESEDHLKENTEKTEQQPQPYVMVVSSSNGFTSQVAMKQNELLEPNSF
Sequence of ELF4 (Q99607 whole entry): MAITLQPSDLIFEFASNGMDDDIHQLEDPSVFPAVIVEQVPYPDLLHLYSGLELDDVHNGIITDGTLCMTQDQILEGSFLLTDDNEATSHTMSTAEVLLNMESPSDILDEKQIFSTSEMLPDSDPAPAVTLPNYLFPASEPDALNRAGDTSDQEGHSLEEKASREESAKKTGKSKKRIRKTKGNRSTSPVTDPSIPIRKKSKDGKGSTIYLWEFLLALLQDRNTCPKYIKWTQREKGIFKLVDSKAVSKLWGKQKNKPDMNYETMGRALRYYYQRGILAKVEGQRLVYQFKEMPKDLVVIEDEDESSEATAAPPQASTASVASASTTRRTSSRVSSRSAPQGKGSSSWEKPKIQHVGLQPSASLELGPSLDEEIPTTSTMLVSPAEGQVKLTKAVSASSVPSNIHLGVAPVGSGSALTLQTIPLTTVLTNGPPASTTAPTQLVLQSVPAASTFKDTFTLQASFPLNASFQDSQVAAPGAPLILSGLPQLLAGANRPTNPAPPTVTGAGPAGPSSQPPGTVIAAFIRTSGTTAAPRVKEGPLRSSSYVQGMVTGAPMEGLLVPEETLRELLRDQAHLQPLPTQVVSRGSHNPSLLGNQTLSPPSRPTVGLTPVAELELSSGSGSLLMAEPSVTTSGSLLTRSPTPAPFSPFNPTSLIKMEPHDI
Sequence of ETV1 (P50549 whole entry): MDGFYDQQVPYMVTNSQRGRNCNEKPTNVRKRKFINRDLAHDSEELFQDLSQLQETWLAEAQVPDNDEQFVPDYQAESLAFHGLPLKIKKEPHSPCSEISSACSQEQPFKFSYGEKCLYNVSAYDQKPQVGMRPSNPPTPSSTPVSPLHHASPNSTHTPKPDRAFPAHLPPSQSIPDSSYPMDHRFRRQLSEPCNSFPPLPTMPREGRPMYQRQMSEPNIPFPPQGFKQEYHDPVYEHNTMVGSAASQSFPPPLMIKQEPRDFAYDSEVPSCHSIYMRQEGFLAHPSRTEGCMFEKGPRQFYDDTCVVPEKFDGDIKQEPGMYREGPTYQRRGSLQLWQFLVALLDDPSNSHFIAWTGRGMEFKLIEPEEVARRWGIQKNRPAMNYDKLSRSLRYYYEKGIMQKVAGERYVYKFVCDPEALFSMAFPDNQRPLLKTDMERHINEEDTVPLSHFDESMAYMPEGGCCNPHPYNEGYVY
Sequence of HSF1 (Q00613 whole entry): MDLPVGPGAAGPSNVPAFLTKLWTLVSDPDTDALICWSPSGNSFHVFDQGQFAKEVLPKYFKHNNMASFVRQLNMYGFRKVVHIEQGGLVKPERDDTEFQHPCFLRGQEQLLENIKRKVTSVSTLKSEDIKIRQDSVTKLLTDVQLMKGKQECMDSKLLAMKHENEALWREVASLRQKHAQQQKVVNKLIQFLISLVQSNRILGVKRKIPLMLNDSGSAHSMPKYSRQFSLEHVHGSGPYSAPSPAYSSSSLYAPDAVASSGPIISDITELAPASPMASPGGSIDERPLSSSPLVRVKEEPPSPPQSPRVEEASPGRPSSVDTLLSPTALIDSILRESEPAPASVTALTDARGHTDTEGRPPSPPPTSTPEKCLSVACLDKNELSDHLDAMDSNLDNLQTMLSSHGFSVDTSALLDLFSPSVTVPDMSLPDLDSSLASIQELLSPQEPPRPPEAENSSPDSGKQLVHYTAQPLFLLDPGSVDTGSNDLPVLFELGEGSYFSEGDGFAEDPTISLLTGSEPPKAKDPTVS
Sequence of SPIB (Q01892 whole entry): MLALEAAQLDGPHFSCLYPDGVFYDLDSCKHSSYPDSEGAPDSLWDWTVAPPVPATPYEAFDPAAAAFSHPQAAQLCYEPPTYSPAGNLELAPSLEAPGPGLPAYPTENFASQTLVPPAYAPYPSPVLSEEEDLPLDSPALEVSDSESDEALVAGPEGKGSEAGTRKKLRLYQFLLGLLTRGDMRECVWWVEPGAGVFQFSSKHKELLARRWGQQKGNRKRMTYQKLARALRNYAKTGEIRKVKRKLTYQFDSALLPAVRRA
Sequence of CRX (O43186 whole entry): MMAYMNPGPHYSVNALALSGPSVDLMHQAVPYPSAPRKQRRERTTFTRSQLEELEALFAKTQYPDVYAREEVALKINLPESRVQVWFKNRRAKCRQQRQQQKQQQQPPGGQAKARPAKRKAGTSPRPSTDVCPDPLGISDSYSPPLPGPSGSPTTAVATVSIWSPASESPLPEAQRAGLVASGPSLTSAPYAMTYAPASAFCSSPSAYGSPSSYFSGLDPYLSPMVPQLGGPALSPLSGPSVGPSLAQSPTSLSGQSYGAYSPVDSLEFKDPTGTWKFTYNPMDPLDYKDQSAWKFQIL
Sequence of ETV5 (P41161 whole entry): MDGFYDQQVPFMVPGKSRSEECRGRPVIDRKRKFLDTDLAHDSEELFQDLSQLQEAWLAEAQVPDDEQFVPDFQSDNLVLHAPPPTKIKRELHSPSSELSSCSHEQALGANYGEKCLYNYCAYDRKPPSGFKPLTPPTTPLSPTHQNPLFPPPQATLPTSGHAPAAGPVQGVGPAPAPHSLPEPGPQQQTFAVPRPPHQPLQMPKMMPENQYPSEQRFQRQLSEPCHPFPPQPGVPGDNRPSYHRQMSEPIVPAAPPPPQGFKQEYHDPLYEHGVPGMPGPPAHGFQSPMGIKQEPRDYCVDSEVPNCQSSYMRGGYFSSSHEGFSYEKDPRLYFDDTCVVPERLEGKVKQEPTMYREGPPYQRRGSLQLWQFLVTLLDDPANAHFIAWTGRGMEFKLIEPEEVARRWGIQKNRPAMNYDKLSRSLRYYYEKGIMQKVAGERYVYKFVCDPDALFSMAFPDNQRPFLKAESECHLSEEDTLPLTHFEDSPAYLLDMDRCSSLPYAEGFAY

With AAACTT, the binding signal in the test with FLI1 is 1.27 fold enrichment (6-mer frequency, TF over GST control); in the test with ELK1 it was 1.22 fold enrichment (6-mer frequency, TF over GST control); with GABPA, 1.31 fold enrichment (6-mer frequency, TF over GST control); with ERG, 1.24 fold enrichment (6-mer frequency, TF over GST control); in the test with ELF1, 1.24 fold enrichment (6-mer frequency, TF over GST control); in the test with EHF, 1.31 fold enrichment (6-mer frequency, TF over GST control). Besides, the binding signal with SPI1 was 1.24 fold enrichment (6-mer frequency, TF over GST control); with SPIB, 1.25 fold enrichment (6-mer frequency, TF over GST control); in the test with ELK3 it was 1.3 fold enrichment (6-mer frequency, TF over GST control); with FEV, 1.3 fold enrichment (6-mer frequency, TF over GST control); in the test with ETV5, 1.22 fold enrichment (6-mer frequency, TF over GST control); with HSF1, 1.37 fold enrichment (6-mer frequency, TF over GST control). The binding signal with SPIC was 1.36 fold enrichment (6-mer frequency, TF over GST control); in the test with ELF4 it was 1.26 fold enrichment (6-mer frequency, TF over GST control); with ELK4, 1.23 fold enrichment (6-mer frequency, TF over GST control); with ETV2 it was 1.28 fold enrichment (6-mer frequency, TF over GST control); in the test with ELF3, 1.13 fold enrichment (6-mer frequency, TF over GST control); with CRX, 1.21 fold enrichment (6-mer frequency, TF over GST control). In the test with ETV1, the binding signal was 1.27 fold enrichment (6-mer frequency, TF over GST control).
